The nature of experiment [1]: ATG_NFI_CIS: Attagene CIS-FACTORIAL HepG2 Assay for human Nuclear Factor I (NFI) (AID 2282989). The settings on record: HepG2 cis-regulatory reporter, NFI response element transcription; actives raise or lower the signal. The procedure, abridged: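 Multiplexed cis-reporter system in human HepG2 cells reports native TF activity as reporter mRNA induction 24 h post-dose. Fragments labelled with 6-FAM, HpaI-digested and resolved by capillary electrophoresis; activity fitted both directions versus DMSO.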

In experiment [2] the target is Myc proto-oncogene protein (Homo sapiens) (UniProt P01106). As to the kind of experiment: ATG_Myc_CIS: Attagene CIS-FACTORIAL HepG2 Assay for human Myelocytomatosis (Myc) Proto-Oncogene Transcription Factor (AID 2282990). As to conditions: HepG2, Attagene cis-reporter transcription factor activity; actives raise or lower the signal. The procedure, abridged:
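Read-out: fluorescent reporter mRNA fragments resolved by capillary electrophoresis after RT-PCR. Human HepG2 liver cells carried transfected cis-element reporter units and were dosed for 24 h. Gain or loss of signal fitted relative to DMSO baseline.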

Experiment [3] is described as follows: ATG_NF_kB_CIS: Attagene CIS-FACTORIAL HepG2 Assay for human Nuclear Factor Kappa B (NF-kB) (AID 2282991). The settings on record: HepG2 Attagene cis-factorial NF-kB reporter mRNA; actives raise or lower the signal. In outline: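 HepG2, transient multi-reporter transfection, cis promoter elements (endogenous TFs). 24 h exposure. Total RNA → RT → PCR → 6-FAM label → HpaI → CE. Gain/loss vs DMSO.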

Experiment [4] is described as follows: ATG_NRF2_ARE_CIS: Attagene CIS-FACTORIAL HepG2 Assay for human Nuclear Factor Erythroid 2 Related Factor 2 (NFR2) response to Antioxidant Response Elements (ARE) (AID 2282992).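 For AC50: reporter mRNA level measured by RT-PCR and capillary electrophoresis fluorescence.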 The settings on record: HepG2 Attagene ARE/NRF2 reporter, transcription factor activity; actives raise or lower the signal. In outline: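 HepG2 cells transiently transfected with multiplexed cis-element reporter constructs, 24 h after chemical dosing; reporter mRNA quantified by RT-PCR, fluorescent primer extension, HpaI digestion and capillary electrophoresis. Bidirectional fit relative to DMSO.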

Experiment [5] is described as follows: ATG_Oct_MLP_CIS: Attagene CIS-FACTORIAL HepG2 Assay for human Octamer-Binding Transcription Factor (Oct) (AID 2282993). The settings on record: HepG2 Attagene cis-factorial Oct reporter, mRNA; actives raise or lower the signal. The procedure, abridged:
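After 24 h compound exposure, transfected HepG2 cells were lysed for total RNA; reporter-specific cDNA was PCR-amplified, fluorescently labelled and sized by capillary electrophoresis. Bidirectional curve fitting used DMSO as baseline.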

In experiment [6] the target is Cellular tumor antigen p53 (Homo sapiens) (UniProt P04637). As to the kind of experiment: ATG_p53_CIS: Attagene CIS-FACTORIAL HepG2 Assay for human p53 Transcription Factor (AID 2282994). The settings on record: HepG2 p53 cis-element reporter, Attagene mRNA; actives raise or lower the signal. The procedure, abridged:
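HepG2 cells transiently transfected with cis-regulated multiple reporter transcription units, dosed 24 h. Reporter mRNA measured by RT-PCR, 6-FAM primer extension, HpaI digestion and capillary electrophoresis; bidirectional fit relative to DMSO.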

Calls of active or inactive are those of the source. Rule for the calls: active = hit-call score of the fitted dose curve at least 0.9, where 1 is the maximum; inactive = score below 0.9.

Sequence of Myc proto-oncogene protein (Homo sapiens) (P01106 whole entry, looked up, the tested form may be a part): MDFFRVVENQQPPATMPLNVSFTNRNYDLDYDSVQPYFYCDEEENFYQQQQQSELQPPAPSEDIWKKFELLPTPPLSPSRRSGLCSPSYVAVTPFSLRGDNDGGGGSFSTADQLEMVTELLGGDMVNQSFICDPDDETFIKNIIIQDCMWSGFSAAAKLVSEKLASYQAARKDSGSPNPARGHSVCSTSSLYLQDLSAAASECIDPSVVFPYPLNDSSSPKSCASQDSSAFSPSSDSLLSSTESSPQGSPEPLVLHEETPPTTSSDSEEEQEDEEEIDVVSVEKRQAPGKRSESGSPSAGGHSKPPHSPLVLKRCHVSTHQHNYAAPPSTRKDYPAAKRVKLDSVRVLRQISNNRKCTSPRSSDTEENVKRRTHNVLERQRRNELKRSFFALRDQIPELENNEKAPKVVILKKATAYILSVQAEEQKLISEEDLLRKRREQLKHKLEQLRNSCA
Sequence of Cellular tumor antigen p53 (Homo sapiens) (P04637 whole entry, looked up): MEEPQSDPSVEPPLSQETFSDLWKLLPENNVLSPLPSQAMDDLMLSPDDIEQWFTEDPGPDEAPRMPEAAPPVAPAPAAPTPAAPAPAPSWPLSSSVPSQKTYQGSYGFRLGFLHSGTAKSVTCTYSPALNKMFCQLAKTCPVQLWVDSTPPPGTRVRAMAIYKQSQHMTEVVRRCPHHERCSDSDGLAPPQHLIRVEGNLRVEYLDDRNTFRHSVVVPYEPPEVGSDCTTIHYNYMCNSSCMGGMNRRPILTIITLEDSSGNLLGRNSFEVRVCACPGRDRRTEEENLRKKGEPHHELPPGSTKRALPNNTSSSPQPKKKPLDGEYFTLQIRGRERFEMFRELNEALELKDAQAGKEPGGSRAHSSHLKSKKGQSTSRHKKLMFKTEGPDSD

On to `Cc1c(N(C)C)c(=O)n(-c2ccccc2)n1C`, for which the compound was called inactive in experiment [1], in experiment [2], in experiment [3], in experiment [4] and in experiment [5].
As to `CC(C)OP(=O)(CP(=O)(OC(C)C)OC(C)C)OC(C)C`, the result in experiment [1], in experiment [2], in experiment [3], in experiment [4], in experiment [5] and in experiment [6] was inactive.
As for `O=C1O[C@@H]2[C@@H](O)[C@H](O)O[C@@H]2[C@H]1O`, the compound was called inactive in experiment [1], in experiment [2], in experiment [3], in experiment [4], in experiment [5] and in experiment [6].
The term AC50 denotes the concentration giving half of the maximal activity seen. For the compound `NC(N)=NC(=O)c1nc(Cl)c(N)nc1N`, the compound was called inactive in experiment [1], in experiment [2], in experiment [3], in experiment [5] and in experiment [6]. For the same compound, the AC50 in experiment [4] is 62.6 µM (active).
Regarding `CC(C)(N)CO`, the outcome in experiment [1], in experiment [2], in experiment [3], in experiment [4], in experiment [5] and in experiment [6] was inactive.
With `CN(C)CCOCCN(C)C`, the outcome in experiment [1], in experiment [2], in experiment [3], in experiment [4], in experiment [5] and in experiment [6] was inactive.
With `O=C(Oc1ccccc1)c1ccc(O)cc1`, the outcome in experiment [1], in experiment [2], in experiment [3], in experiment [4], in experiment [5] and in experiment [6] was inactive.
As to `Nc1cc(Cl)c(O)c(Cl)c1`, in experiment [1], the compound was classed as inactive. Besides, the AC50 in experiment [2] is 100 µM (active); in experiment [3], 46.8 µM (active); in experiment [4], 26.5 µM (active); in experiment [5] it was 100 µM (active); in experiment [6], 144 µM (active).
Regarding `CC1(CO)CN(c2ccccc2)NC1=O` (stereo unspecified), the compound was called inactive in experiment [1], in experiment [2], in experiment [3], in experiment [4], in experiment [5] and in experiment [6].
As to `FC1(F)C(F)(F)C(F)(F)C2(F)C(F)(C1(F)F)C(F)(F)C(F)(F)C1(F)C(F)(F)C(F)(F)C(F)(F)C(F)(F)C12F` (stereo unspecified), the compound was classed as inactive in experiment [1], in experiment [2], in experiment [3], in experiment [4], in experiment [5] and in experiment [6].
With `CC1CCC(C(C)(C)O)CC1` (stereo unspecified), the call in experiment [1], in experiment [2], in experiment [3], in experiment [4], in experiment [5] and in experiment [6] was inactive.
As to `NCCCCCCN`, the compound was classed as inactive in experiment [1], in experiment [2], in experiment [3], in experiment [4], in experiment [5] and in experiment [6].
Consider `CC(C)C(C)(C)C(C)(C)C(C)(C)S`, for which the outcome in experiment [1], in experiment [2], in experiment [3], in experiment [4], in experiment [5] and in experiment [6] was inactive.
Regarding `Cc1cccc(C)c1C`, the compound was called inactive in experiment [1], in experiment [2], in experiment [3], in experiment [4], in experiment [5] and in experiment [6].
As for `CC[C@]12CCCN3CCc4c(n(c5ccccc45)[C@@](O)(C(=O)OC)C1)[C@@H]32`, the call in experiment [1], in experiment [2], in experiment [4] and in experiment [5] was inactive. For the same compound, the AC50 in experiment [3] was 170 µM (active); in experiment [6], 164 µM (active).
In the case of `CCCC(C)C=O` (stereo unspecified), the result in experiment [1], in experiment [2], in experiment [3], in experiment [4], in experiment [5] and in experiment [6] was inactive.
Take `O=C(Nc1ccccc1)c1cc([N+](=O)[O-])ccc1Cl`: the compound was classed as inactive in experiment [1], in experiment [2], in experiment [3] and in experiment [5]. In addition, the results for the AC50 in experiment [4] and in experiment [6] were 34.6 µM (active) and 68.6 µM (active), respectively.
As for `CN(C)CCCN`, the result in experiment [1], in experiment [2], in experiment [3], in experiment [4], in experiment [5] and in experiment [6] was inactive.
For `CCCC(=O)c1cc(O)c(O)cc1O`, the outcome in experiment [1], in experiment [2], in experiment [3], in experiment [4], in experiment [5] and in experiment [6] was inactive.
Take `O=S(=O)(O)c1ccc(O)c2ncccc12`: the outcome in experiment [1], in experiment [2], in experiment [3], in experiment [4], in experiment [5] and in experiment [6] was inactive.
Turning to `Nc1ccc(S(=O)(=O)O)c(N)c1`, the result in experiment [1], in experiment [2], in experiment [3], in experiment [4], in experiment [5] and in experiment [6] was inactive.
`CC(C)CCCCCCCOC(=O)c1ccc(C(=O)OCCCCCCCC(C)C)c(C(=O)OCCCCCCCC(C)C)c1`: the compound was classed as inactive in experiment [1], in experiment [2], in experiment [3], in experiment [4], in experiment [5] and in experiment [6].
In the case of `Cc1ccc(S)cc1`, the outcome in experiment [1], in experiment [2], in experiment [3], in experiment [4] and in experiment [5] was inactive. In addition, in experiment [6], the AC50 is 65.1 µM (active).
With `Fc1c(F)c(F)c(Br)c(F)c1F`, the outcome in experiment [1], in experiment [2], in experiment [3], in experiment [4], in experiment [5] and in experiment [6] was inactive.
Take `C=C(C)[C@@H]1CCC2=CC(=O)C[C@@H](C)[C@]2(C)C1`: the outcome in experiment [1], in experiment [2], in experiment [3], in experiment [5] and in experiment [6] was inactive. In experiment [4], the AC50 was 80.7 µM (active).
As to `NC(=O)c1ccccc1Cl`, the AC50 in experiment [1] was 61.6 µM (active); in experiment [4], 25.8 µM (active); in experiment [5], 55.1 µM (active); in experiment [6], 143 µM (active). Also, the compound was called inactive in experiment [2] and in experiment [3].
For `C=C[C@@H](C)CCC=C(C)C`, the compound was classed as inactive in experiment [1], in experiment [2], in experiment [3], in experiment [4], in experiment [5] and in experiment [6].
Regarding `C=C(C)C(=O)OCCOC(=O)CC(C)=O`, the result in experiment [1], in experiment [2], in experiment [3], in experiment [4], in experiment [5] and in experiment [6] was inactive.
Turning to `O=[N+]([O-])c1ccc(Nc2ccc(Nc3ccccc3)c(S(=O)(=O)O)c2)c([N+](=O)[O-])c1`, the compound was classed as inactive in experiment [1], in experiment [2], in experiment [3] and in experiment [5]. In addition, the half-maximal activity concentration (AC50) in experiment [4] is 171 µM (active); in experiment [6], 178 µM (active).
For the compound `CNC(=O)Oc1ccc2c(c1)[C@]1(C)CCN(C)[C@@H]1N2C`, the outcome in experiment [1], in experiment [2], in experiment [3], in experiment [5] and in experiment [6] was inactive. Moreover, the AC50 in experiment [4] was 100 µM (active).
In the case of `COCCCOc1ccnc(CS(=O)c2nc3ccccc3[nH]2)c1C` (stereo unspecified), the call in experiment [1], in experiment [2], in experiment [3], in experiment [5] and in experiment [6] was inactive. The half-maximal activity concentration (AC50) in experiment [4] was 36.4 µM (active).
Turning to `O=C(O)Cc1cccc2ccccc12`, the call in experiment [1], in experiment [2], in experiment [3], in experiment [4], in experiment [5] and in experiment [6] was inactive.

For the origin of these results see PubChem BioAssay (EPA / NIEHS).
